UDG counterscr = blocks uracil-DNA glycosylase in AID counter-screen; Potency, µM (top dose mostly 115 µM), actives largely listed as inhibitors; 91,000 tested, 0.14% active; FRET deamination/UDG coupled assay, UDG read, 4 h; further: nearly all actives have a fitted effect of over 65% in size
AID inh = blocks human AID cytidine deaminase activity | Q9GZX7 | AID deamination FRET fluorescence, UDG-coupled, 4 h | Potency, µM (titrated, usually from 115 µM), hits mostly inhibitors | 91,000 tested, 0.32% active; further: nearly all actives have a fitted effect of over 25% in size
Target sequence (Q9GZX7 whole entry, looked up): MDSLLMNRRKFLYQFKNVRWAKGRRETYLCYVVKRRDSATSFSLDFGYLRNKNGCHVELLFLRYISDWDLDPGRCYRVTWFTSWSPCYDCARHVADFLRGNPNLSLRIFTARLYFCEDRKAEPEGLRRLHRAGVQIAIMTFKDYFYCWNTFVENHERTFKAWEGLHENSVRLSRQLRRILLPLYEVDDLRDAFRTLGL
Numbers stand for hits; 0 = inactive; ? = inconclusive. Sampled rows, rich in hits. Any-hit rate of the full collection: about 0.47%. The call rests on the fitted dose curve; in most records, active means well fitted curve in the direction sought with a large enough effect; inconclusive means small, poorly fitted or top-dose-only effect, or another doubt; inactive means no such curve, though single readings can be large; an effect the other way counts as inactive or inconclusive.

SMILES | UDG counterscr | AID inh
CC(C)CNC(=O)c1ccccc1N | 0 | 0
CCn1cc2nc(SCc3ccc(C)cc3)n(CCc3ccccc3)c(=O)c2n1 | 0 | ?
C=CCn1c(N2CCN(Cc3ccccc3)CC2)nc2c1c(=O)n(C)c(=O)n2C | 0 | 0
COc1cc(C(c2c(C)[nH][nH]c2=O)c2c(C)[nH][nH]c2=O)ccc1OC(=O)c1ccccc1OC | 0 | ?
Fc1ccc(CNc2nc(-c3ccccc3)cc(C(F)(F)F)n2)cc1 | 0 | 45µM
COc1cccc(CNC(=O)C2CCCN(c3nc4ccccc4n4cccc34)C2)c1 (stereo unspecified) | 0 | 0
CC(C)=CCC/C(C)=C/CNCC(O)CN1CCOCC1 (stereo unspecified) | 0 | 0
O=C(CN1CCN(C(=O)CCc2ncc(-c3ccc(Cl)cc3)o2)CC1)Nc1cccc(F)c1 | 0 | 0
COc1ccc(NC(=O)CN(Cc2ccccc2)S(=O)(=O)c2ccc(C)cc2)cc1Cl | 89.1µM | 0
CCN(CC)C(=O)c1sc2c(c1C)c(=O)n(-c1ccc(Cl)c(Cl)c1)c(=O)n2Cc1cc(=O)n2ccccc2n1 | ? | 89µM
COc1ccc(-c2noc(CSc3nnc(-c4ccncc4)n3-c3ccc(OC)cc3)n2)cc1 | 79µM | ?
CCCCNC(=O)c1ccc(NC(=O)Nc2ccccc2)cc1 | 0 | 0
O=C(CCS(=O)(=O)c1nc(-c2cccs2)cc(C(F)(F)F)n1)Nc1ccc(OC(F)(F)F)cc1 | 0 | 10µM
COc1ccccc1OC(C)C(=O)c1ccc(C)cc1 (stereo unspecified) | 0 | 0
O=C(O)CN(CCCc1ccccc1)CC(=O)O | 0 | 0
CC(c1nc(C(C)(C)C)no1)N1CCN(C(=O)c2ccco2)CC1 (stereo unspecified) | 0 | 0
Cc1cccc(N2CCN(C(=O)c3cc4c(=O)n(C)c5ccccc5c4s3)CC2C)c1 (stereo unspecified) | 0 | 0
CCOc1ccccc1NC(=O)CSc1nnc(-n2nc(C)cc2C)n1N | 0 | 0

Screening data: PubChem, National Center for Advancing Translational Sciences (NCATS)
